# Of roughly 7,900 targets only a part is listed; those with a hit were picked by preference. About 0.6% of all pairs of compound and target were hits.
# Compound: CCN(CC)Cc1ccc2cc(COC(=O)Nc3ccc(C(=O)NO)cc3)ccc2c1 [givinostat]
# Assay: log2 fold change, soluble protein after heating vs DMSO (PISA); higher = thermal stabilisation; K562 cells, 10 uM, 30 min; active = over 0.2 and 3.5 SD of the protein, either way, in both replicates (recomputed)
# In short: (§1)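 K562 cells at 2×10^6 cells/mL were treated with 10 μM compound for 30 min. Aliquots were heated for 3 min across 48°C-58°C, pooled, and extracted in PBS with 0.5% NP-40 at 4°C; soluble protein was the supernatant after 21,000xg for 90 min. Soluble protein was quantified by TMTpro 16plex LC-MS/MS with channel sums equalised, and reported as log2 fold change in thermal stability against DMSO controls, with values from duplicates.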
# Chain of UniProt P51946 (P51946 whole entry, looked up): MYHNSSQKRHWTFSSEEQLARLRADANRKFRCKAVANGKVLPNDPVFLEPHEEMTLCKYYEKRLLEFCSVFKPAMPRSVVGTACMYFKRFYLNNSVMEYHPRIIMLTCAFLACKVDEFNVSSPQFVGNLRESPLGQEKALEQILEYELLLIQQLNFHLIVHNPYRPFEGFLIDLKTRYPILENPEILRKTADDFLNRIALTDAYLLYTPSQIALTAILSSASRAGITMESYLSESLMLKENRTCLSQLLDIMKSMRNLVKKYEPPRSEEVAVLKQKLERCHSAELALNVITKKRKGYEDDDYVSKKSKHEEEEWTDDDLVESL
# Chain of UniProt Q9NPF2 (Q9NPF2 whole entry, looked up): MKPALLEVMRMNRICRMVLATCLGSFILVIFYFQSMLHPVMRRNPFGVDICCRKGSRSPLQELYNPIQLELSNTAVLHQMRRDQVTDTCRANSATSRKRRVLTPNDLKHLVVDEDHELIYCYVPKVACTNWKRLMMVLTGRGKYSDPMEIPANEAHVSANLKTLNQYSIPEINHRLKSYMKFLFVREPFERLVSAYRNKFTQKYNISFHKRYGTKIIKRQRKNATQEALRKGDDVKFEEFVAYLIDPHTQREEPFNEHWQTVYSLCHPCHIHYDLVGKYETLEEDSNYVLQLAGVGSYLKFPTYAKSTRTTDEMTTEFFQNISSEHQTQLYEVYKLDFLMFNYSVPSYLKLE
# Chain of UniProt P35219 (P35219 whole entry, looked up): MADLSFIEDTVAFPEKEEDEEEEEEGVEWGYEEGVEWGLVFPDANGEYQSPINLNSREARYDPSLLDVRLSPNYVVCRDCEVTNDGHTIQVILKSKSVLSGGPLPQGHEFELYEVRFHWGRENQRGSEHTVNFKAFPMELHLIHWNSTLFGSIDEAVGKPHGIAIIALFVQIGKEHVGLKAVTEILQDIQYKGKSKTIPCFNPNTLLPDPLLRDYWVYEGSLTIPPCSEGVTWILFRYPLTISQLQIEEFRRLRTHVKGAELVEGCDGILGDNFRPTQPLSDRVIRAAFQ
# Chain of UniProt Q2TAC2 (Q2TAC2 whole entry, looked up): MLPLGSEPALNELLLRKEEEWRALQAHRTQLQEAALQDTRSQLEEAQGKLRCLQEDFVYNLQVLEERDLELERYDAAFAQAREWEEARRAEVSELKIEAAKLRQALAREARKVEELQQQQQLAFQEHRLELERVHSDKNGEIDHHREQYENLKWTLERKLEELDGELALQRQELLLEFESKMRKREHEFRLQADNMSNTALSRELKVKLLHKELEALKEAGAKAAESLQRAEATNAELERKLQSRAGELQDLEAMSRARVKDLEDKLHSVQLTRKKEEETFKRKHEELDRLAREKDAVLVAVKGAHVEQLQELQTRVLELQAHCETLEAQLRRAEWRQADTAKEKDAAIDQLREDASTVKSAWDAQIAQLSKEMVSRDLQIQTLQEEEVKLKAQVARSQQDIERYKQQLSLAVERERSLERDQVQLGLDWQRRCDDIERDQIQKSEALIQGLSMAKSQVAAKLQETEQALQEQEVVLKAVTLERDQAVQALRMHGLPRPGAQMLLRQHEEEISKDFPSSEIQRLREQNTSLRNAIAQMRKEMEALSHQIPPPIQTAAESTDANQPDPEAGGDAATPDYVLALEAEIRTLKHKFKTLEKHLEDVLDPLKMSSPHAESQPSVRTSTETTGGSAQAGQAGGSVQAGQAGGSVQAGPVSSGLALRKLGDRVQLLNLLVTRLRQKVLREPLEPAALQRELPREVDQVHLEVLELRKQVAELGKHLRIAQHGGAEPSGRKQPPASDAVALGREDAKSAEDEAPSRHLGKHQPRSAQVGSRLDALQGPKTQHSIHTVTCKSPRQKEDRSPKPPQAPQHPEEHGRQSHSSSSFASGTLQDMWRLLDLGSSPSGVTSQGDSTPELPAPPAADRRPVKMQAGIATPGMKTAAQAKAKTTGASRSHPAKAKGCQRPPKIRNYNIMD
# Chain of UniProt Q00534 (Q00534 whole entry, looked up): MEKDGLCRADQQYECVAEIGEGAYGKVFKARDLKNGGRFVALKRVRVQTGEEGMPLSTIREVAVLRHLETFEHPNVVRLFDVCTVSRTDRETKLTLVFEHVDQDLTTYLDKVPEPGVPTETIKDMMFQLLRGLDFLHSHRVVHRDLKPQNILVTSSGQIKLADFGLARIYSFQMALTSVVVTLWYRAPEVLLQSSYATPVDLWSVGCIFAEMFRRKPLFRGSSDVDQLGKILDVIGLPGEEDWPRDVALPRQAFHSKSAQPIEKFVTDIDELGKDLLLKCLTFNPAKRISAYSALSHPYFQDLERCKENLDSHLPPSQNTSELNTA
# Chain of UniProt Q5T5Y3 (Q5T5Y3 whole entry, looked up): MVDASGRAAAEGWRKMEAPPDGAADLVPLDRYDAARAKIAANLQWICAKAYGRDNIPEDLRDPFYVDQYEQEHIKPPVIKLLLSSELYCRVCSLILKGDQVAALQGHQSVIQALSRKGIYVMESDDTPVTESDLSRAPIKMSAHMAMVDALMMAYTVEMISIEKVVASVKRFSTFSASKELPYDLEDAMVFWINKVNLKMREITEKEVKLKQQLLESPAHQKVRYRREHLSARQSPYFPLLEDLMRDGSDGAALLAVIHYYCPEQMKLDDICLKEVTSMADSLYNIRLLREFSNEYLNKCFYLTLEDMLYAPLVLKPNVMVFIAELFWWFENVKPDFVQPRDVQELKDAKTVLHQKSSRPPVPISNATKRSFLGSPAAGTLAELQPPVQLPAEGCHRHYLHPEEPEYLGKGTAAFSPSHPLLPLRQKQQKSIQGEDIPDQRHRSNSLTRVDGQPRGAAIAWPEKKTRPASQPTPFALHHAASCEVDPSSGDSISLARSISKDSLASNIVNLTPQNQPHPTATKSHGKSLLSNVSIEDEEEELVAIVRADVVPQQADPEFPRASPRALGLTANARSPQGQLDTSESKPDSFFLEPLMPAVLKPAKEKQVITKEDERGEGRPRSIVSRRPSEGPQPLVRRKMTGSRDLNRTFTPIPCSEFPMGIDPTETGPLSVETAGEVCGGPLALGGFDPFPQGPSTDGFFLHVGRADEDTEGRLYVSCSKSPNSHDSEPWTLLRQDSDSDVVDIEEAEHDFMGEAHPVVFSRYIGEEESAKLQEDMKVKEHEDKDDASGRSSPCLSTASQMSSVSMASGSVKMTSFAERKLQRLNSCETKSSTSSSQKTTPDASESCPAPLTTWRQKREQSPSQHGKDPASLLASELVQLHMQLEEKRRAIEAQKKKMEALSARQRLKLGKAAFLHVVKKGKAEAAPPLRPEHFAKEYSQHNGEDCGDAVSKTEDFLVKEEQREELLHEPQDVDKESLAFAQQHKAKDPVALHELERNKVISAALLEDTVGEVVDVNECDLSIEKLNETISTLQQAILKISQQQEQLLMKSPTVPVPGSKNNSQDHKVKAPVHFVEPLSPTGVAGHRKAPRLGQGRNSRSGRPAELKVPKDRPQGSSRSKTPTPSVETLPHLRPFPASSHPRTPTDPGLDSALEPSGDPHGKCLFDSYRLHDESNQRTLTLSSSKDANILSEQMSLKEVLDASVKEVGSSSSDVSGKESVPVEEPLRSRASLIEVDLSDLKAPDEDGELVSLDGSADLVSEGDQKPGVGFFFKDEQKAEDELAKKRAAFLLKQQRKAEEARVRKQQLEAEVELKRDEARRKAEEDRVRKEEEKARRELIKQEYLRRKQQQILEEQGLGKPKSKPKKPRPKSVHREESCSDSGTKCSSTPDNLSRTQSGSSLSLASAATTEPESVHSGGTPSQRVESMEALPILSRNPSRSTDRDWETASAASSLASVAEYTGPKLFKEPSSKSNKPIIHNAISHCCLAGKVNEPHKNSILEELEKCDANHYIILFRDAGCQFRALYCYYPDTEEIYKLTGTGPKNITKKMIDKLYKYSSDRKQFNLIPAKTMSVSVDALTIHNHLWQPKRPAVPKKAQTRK
# Chain of UniProt Q16740 (Q16740 whole entry, looked up): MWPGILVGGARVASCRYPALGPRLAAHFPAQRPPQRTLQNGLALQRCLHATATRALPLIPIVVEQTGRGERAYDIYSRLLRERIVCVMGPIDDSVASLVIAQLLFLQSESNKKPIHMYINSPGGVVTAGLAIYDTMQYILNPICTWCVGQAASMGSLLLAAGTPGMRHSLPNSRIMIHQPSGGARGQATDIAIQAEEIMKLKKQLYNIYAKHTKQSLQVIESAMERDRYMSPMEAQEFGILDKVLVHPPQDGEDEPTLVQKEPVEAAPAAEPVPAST
# Chain of UniProt Q8IUI8 (Q8IUI8 whole entry, looked up): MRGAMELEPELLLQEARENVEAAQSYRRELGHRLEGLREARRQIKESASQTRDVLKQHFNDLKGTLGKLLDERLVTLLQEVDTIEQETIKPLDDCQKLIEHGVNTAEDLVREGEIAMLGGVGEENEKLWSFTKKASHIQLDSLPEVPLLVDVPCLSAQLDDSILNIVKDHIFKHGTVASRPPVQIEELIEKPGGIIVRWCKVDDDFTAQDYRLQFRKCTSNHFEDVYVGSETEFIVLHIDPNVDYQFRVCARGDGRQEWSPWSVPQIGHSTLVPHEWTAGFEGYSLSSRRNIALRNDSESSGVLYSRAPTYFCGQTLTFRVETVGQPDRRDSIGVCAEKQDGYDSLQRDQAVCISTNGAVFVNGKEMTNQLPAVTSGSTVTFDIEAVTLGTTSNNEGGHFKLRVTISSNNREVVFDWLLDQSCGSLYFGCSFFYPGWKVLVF
# Chain of UniProt Q86X83 (Q86X83 whole entry, looked up): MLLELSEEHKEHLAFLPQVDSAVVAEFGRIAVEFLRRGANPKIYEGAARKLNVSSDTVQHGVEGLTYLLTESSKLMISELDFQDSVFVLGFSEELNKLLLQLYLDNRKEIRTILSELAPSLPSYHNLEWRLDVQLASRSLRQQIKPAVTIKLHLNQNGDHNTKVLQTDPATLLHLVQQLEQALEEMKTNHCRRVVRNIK
# Chain of UniProt P00915 (P00915 whole entry, looked up): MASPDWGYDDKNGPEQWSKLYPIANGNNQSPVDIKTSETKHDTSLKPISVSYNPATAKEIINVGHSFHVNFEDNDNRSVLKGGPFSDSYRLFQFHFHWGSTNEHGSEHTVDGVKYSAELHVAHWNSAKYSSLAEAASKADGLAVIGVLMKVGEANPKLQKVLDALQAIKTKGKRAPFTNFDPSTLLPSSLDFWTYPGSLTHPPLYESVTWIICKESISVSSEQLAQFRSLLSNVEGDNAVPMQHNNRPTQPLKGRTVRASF
row,Target,log2 fold change
1,COMMD2 (UniProt Q86X83),0.11 (inactive)
2,CDK6 (UniProt Q00534),-0.019 (inactive)
3,CA8 (UniProt P35219),0.077 (inactive)
4,CA1 (UniProt P00915),-0.021 (inactive)
5,CLSPN (UniProt Q9HAW4),-0.032 (inactive)
6,CCNH (UniProt P51946),-0.007 (inactive)
7,CLPP (UniProt Q16740),0.003 (inactive)
8,CHD4 isoform 2 (UniProt Q14839),0.154 (inactive)
9,CAMSAP1 isoform 3 (UniProt Q5T5Y3),0.151 (inactive)
10,CCDC57 (UniProt Q2TAC2),0.027 (inactive)
11,CHST11 (UniProt Q9NPF2),-0.029 (inactive)
12,CRLF3 (UniProt Q8IUI8),0.065 (inactive)
13,CAD (UniProt P27708),0.008 (inactive)

# Compound: CCN(CCCOc1ccc2c(Nc3cc(CC(=O)Nc4cccc(F)c4)[nH]n3)ncnc2c1)CCOP(=O)(O)O [barasertib]
# Assay: as above
# In short: as §1
row,Target,log2 fold change
1,CLCN7 (UniProt P51798),-0.015 (inactive)
2,CCZ1 (UniProt P86791),-0.011 (inactive)
3,C1D (UniProt Q13901),0.104 (inactive)
4,CNOT7 (UniProt Q9UIV1),0.004 (inactive)
5,CDC42BPA isoform 6 (UniProt Q5VT25),0.04 (inactive)
6,COMMD1 (UniProt Q8N668),0.057 (inactive)
7,CETN3 (UniProt O15182),0.043 (inactive)
8,C4orf33 (UniProt Q8N1A6),0.03 (inactive)
9,CDK9 isoform 2 (UniProt P50750),0.002 (inactive)
10,CDC25B isoform 4 (UniProt P30305),-0.044 (inactive)
11,CHEK1 (UniProt O14757),0.033 (inactive)
12,CD53 (UniProt P19397),-0.102 (inactive)
13,CRTC2 (UniProt Q53ET0),0.062 (inactive)
14,CDK4 (UniProt P11802),-0.023 (inactive)
15,CNOT1 (UniProt A5YKK6),0.044 (inactive)
16,CPSF1 (UniProt Q10570),-0.024 (inactive)
17,"CLUH, A0A494C0R8",-0.043 (inactive)
18,CEPT1 (UniProt Q9Y6K0),0.013 (inactive)

row,Target,log2 fold change
1,CELF2 isoform 3 (UniProt O95319),0.001 (inactive)
2,CDC42SE1 (UniProt Q9NRR8),0.071 (inactive)
3,CASP3 (UniProt P42574),-0.005 (inactive)
4,CDK12 (UniProt Q9NYV4),-0.083 (inactive)
5,COQ9 (UniProt O75208),0.046 (inactive)
6,COMMD2 (UniProt Q86X83),0.053 (inactive)
7,CDK6 (UniProt Q00534),-0.018 (inactive)
8,CA8 (UniProt P35219),0.034 (inactive)
9,CA1 (UniProt P00915),0.008 (inactive)
10,CLSPN (UniProt Q9HAW4),0.006 (inactive)
11,CCNH (UniProt P51946),0.031 (inactive)
12,CLPP (UniProt Q16740),0.001 (inactive)
13,CHD4 isoform 2 (UniProt Q14839),0.121 (inactive)
14,CAMSAP1 isoform 3 (UniProt Q5T5Y3),0.077 (inactive)
15,CCDC57 (UniProt Q2TAC2),0.015 (inactive)
16,CHST11 (UniProt Q9NPF2),0.049 (inactive)
17,CRLF3 (UniProt Q8IUI8),0.073 (inactive)
18,CAD (UniProt P27708),0.002 (inactive)

# Compound: CC[C@@H]1C(=O)N(C)c2cnc(Nc3ccc(C(=O)NC4CCN(C)CC4)cc3OC)nc2N1C1CCCC1
# Assay: as above
# In short: as §1
row,Target,log2 fold change
1,CLCN7 (UniProt P51798),-0.338 (active)
2,CCZ1 (UniProt P86791),-0.199 (inactive)
3,C1D (UniProt Q13901),0.088 (inactive)
4,CNOT7 (UniProt Q9UIV1),-0.086 (inactive)
5,CDC42BPA isoform 6 (UniProt Q5VT25),-0.021 (inactive)
6,COMMD1 (UniProt Q8N668),-0.029 (inactive)
7,CETN3 (UniProt O15182),0.037 (inactive)
8,C4orf33 (UniProt Q8N1A6),0.044 (inactive)
9,CDK9 isoform 2 (UniProt P50750),-0.01 (inactive)
10,CDC25B isoform 4 (UniProt P30305),-0.003 (inactive)
11,CHEK1 (UniProt O14757),-0.137 (inactive)
12,CD53 (UniProt P19397),0.183 (inactive)
13,CRTC2 (UniProt Q53ET0),0.014 (inactive)
14,CDK4 (UniProt P11802),0.16 (inactive)
15,CNOT1 (UniProt A5YKK6),-0.051 (inactive)
16,CPSF1 (UniProt Q10570),0.053 (inactive)
17,"CLUH, A0A494C0R8",0.183 (inactive)
18,CEPT1 (UniProt Q9Y6K0),-0.186 (inactive)

row,Target,log2 fold change
1,CELF2 isoform 3 (UniProt O95319),0.115 (inactive)
2,CDC42SE1 (UniProt Q9NRR8),-0.995 (active)
3,CASP3 (UniProt P42574),0.012 (inactive)
4,CDK12 (UniProt Q9NYV4),0.147 (inactive)
5,COQ9 (UniProt O75208),-0.04 (inactive)
6,COMMD2 (UniProt Q86X83),-0.004 (inactive)
7,CDK6 (UniProt Q00534),-0.027 (inactive)
8,CA8 (UniProt P35219),-0.055 (inactive)
9,CA1 (UniProt P00915),0 (inactive)
10,CLSPN (UniProt Q9HAW4),-0.017 (inactive)
11,CCNH (UniProt P51946),-0.034 (inactive)
12,CLPP (UniProt Q16740),-0.03 (inactive)
13,CHD4 isoform 2 (UniProt Q14839),-0.124 (inactive)
14,CAMSAP1 isoform 3 (UniProt Q5T5Y3),-0.044 (inactive)
15,CCDC57 (UniProt Q2TAC2),-0.033 (inactive)
16,CHST11 (UniProt Q9NPF2),-0.215 (inactive)
17,CRLF3 (UniProt Q8IUI8),-0.085 (inactive)
18,CAD (UniProt P27708),0.006 (inactive)

# Source: the supplement of paper PMC10849652
